Laboratory results reported in the supplement of paper PMC10338343.
± gives the standard deviation.

Tested on: MILI (PIWIL2) piRISC loaded with L1MC piRNA (26 nt)
Experiment: pre-steady-state target cleavage rate (min^-1); guide: L1MC piRNA 5'p-UAACUAAAUACUAUGCAAGCUGUAGG; MIWI and MILI are mouse PIWI proteins and EfPiwi is from a freshwater sponge; tags in brackets are library labels; higher = faster piRNA-guided slicing of the target
Outline: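 Active affinity-purified piRISC carrying one synthetic guide (1 nM) was mixed with a transcribed, DNA-blocked target RNA library […] in HEPES–potassium acetate buffer at 33 °C for 0–8 or 0–960 min, with or without 500 nM GTSF1 partner protein. Uncleaved targets were then sequenced and normalised to depth and to weakly complementary targets. Three trials were pooled, and k3 was capped at 0.0001 min^-1. A burst-and-steady-state fit was applied to obtain the pre-steady-state cleavage rate.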

[1] = auxiliary factor: 500 nM mouse GTSF1
[2] = auxiliary factor: none (no GTSF1)
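Further: 1 nM active piRISC with 0.1 nM target library at 33 °C single turnover.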

Sequence | pre-steady-state target cleavage rate [1] | pre-steady-state target cleavage rate [2]
UCCUGGAACAGCAACCAUAGUAUUUAGUUA | 0.152 ± 0.018 | 0.00431 ± 0.0018
UCCUGGAUGUCGUUGCAUAGUACUUUAGUUA | 0.0156 ± 0.0059 | 0.00645 ± 0.0028
UCCUGGAUCAGCUUGCAAUGUAUUUAGUUA | 0.0475 ± 0.011 | 0.00413 ± 0.0025
UCCUGGAUGUGCUUGCAAGUAUUUAGUUA | 0.00781 ± 0.0036 | 0.00503 ± 0.0024
UCCUGGAUCAGCUUGCAUAGUUUAUAGUUA | 0.0204 ± 0.008 | 0.00545 ± 0.0025
UCCUGGAUCUCGUUGCAUAGUAUUUAGUAA | 0.114 ± 0.018 | 0.003 ± 0.0027
UCCUGGAUGUCGUUGCAUAGUGUUUAGUUA | 0.0461 ± 0.01 | 0.00452 ± 0.0029
UCCUGGAUGUCGAAGCAUAGUAUUUAAGUUA | 0.064 ± 0.0095 | 0.00425 ± 0.0022
UCCUGGAUGAGCUUGCUUAGUAUUUACUUA | 0.124 ± 0.031 | 0.00394 ± 0.0031
UCCUGGAUCAGCUUGGAUAGUAUAUAGUUA | 0.124 ± 0.018 | 0.00459 ± 0.0024
UCCUGGUACAGGUUGCAUAGUAUUUUGUUA | 0.189 ± 0.042 | 0.0111 ± 0.0045
UCCUGGAUGUCCUUGCAUAGAUAUUUAGUUA | 0.00754 ± 0.004 | 0.00426 ± 0.0023
UCCUGGAUGUGCUUGGAUAGUAAUUAGUUA | 0.0687 ± 0.014 | 0.00472 ± 0.0026
UCCUGGAACAGCUUGCAUUGUUUUUAGUUA | 0.0144 ± 0.0059 | 0.00334 ± 0.0023
UCCUGGAUGUCGUUGCAUAGUAUUUAGUUG [g2:g18:cont:t1G] | 0.1 ± 0.016 | 0.00688 ± 0.003
UCCUGGAUGUCGAACGAGAGUAUUUAGUUA | < 0.0001 | < 0.0001
UCCUGGAACAGGUUGCAUUGUAUUUAGUUA | 0.157 ± 0.014 | 0.00837 ± 0.0019
UCCUGGUACAGCUUGCAUUGUUUUUAGUUA | 0.0201 ± 0.0095 | 0.00647 ± 0.0034
UCCUGGUAGAGCUAGCAUAGUAUUUAGUUA | 0.216 ± 0.019 | 0.00986 ± 0.0028
UCCUGGAUCCAGCUUGCAUAGUAUUUAGUUA | 0.3 ± 0.017 | 0.00437 ± 0.003
UCCUGGUACAGCUUGCAUAGUCAUUUAGUUA | 0.0147 ± 0.0072 | 0.00451 ± 0.0041
UCCUGGAUGUCCUAGCAUAGUAUUUAGUUA | 0.0817 ± 0.015 | 0.00379 ± 0.002
UCCUGGAUGAGCUUGCAUAGUAUAAUGUUA | 0.229 ± 0.061 | 0.00329 ± 0.0028
UCCUCCUACUCGUUGCAUAGUAUUUAGUUA | 0.211 ± 0.018 | 0.00864 ± 0.002
UCCUGGUACAGGUAGCAUAGUAUUUAGUUA | 0.21 ± 0.021 | 0.00976 ± 0.0036
UCCUGGAUGAGCUUGCAUAGAUUUUAGUUA | 0.0099 ± 0.0044 | 0.00304 ± 0.0029
UCCUGGAUGAGCUUGGUAAGUAUUUAGUUA | 0.009 ± 0.0036 | 0.00405 ± 0.0023

Sequence | pre-steady-state target cleavage rate [1] | pre-steady-state target cleavage rate [2]
UCCUGGAUGUCCUUGCAUGGUAUUUAGUUA | 0.0346 ± 0.011 | 0.00814 ± 0.0026
UCCUGGUACAGCAAGCAUAGUAUUUAGUAA | 0.239 ± 0.029 | 0.00526 ± 0.0023
UCCUGGAUGUCGAAGCAUAGUAAUUUAGUUA | 0.0148 ± 0.0051 | 0.0059 ± 0.0018
UCCUGGAACAGCUUGGAUAGUAUUUUGUUA | 0.203 ± 0.034 | 0.00404 ± 0.0026
UCCUGGAUGUCAUUGCAUAGUAUUUAGUUA | 0.0928 ± 0.015 | 0.0087 ± 0.0027
UCCUGGAACAGCUUGGUUAGUAUUUAGUAA | 0.188 ± 0.035 | 0.00709 ± 0.0024
UCCUGGAACAGCUUGCAAAGUAUUUAGUAA | 0.158 ± 0.022 | 0.00401 ± 0.0024
UCCUGGUACAGGCUUGCAUAGUAUUUAGUUA | 0.203 ± 0.026 | 0.0131 ± 0.0043
UCCUGGAUGUCCUUGCUUAGUAUAUAGUUA | 0.0347 ± 0.0085 | 0.0039 ± 0.0023
UCCUGGAACAGCUUGCAAAGUUUUUAGUUA | 0.0201 ± 0.0064 | 0.0029 ± 0.0026
UCCUGGAUGUCGUUGGAUACUAUUUAGUUA | < 0.0001 | < 0.0001
UCCUGGAUGUGCUAGCAUAGUUUUUAGUUA | 0.0108 ± 0.0046 | 0.00466 ± 0.0027
UCCUGGUACAGCUUCCAUUGUAUUUAGUUA | 0.113 ± 0.039 | 0.00415 ± 0.0035
UCCUGGAUGAGCUUGCAUAGUAUUUAGUUU [g2:g21:cont:t1U] | 0.226 ± 0.011 | 0.0146 ± 0.0035
UCCUGGUAGCAGCUUGCAUAGUAUUUAGUUA | 0.286 ± 0.019 | 0.0162 ± 0.0048
UCCUGGAUGUGCUUGCAUAGUAUUUAUGUUA | 0.109 ± 0.021 | 0.0053 ± 0.0027
UCCUGGAUGUCCUUGCAUAGUCAUUUAGUUA | 0.00722 ± 0.0051 | 0.00338 ± 0.003
UCCUGGAUGAGGUUGCAUAGUUUUUAGUUA | 0.00694 ± 0.0049 | 0.00583 ± 0.0024
UCCUGGAUGAGCUUGCAAAGUAUUAAGUUA | 0.0742 ± 0.012 | 0.00449 ± 0.0026
UCCUGGAUCUGCUUGCUUAGUAUUUAGUUA | 0.238 ± 0.017 | 0.00748 ± 0.0024
UCCUGGAACAGCUUCCUUAGUAUUUAGUUA | 0.214 ± 0.018 | 0.00562 ± 0.002
UCCUGGAUGUGGUUGCAUAGUAUUUAGUUA | 0.163 ± 0.022 | 0.0112 ± 0.0031
UCCUGGUAGUGCUUGCAUAGUAUUUAGUUA | 0.184 ± 0.018 | 0.00947 ± 0.0025
UCCUGGUACAGCUAGCUUAGUAUUUAGUUA | 0.248 ± 0.023 | 0.00768 ± 0.0025
UCCUGGUACAGCUAGCAUUGUAUUUAGUUA | 0.127 ± 0.017 | 0.00717 ± 0.0034
UCCUGGAUGUCCUUGCAUAGUAUAAAGUUA | 0.0673 ± 0.015 | 0.00312 ± 0.0028
UCCUGGAUGUGGAUGCAUAGUAUUUAGUAA | 0.0714 ± 0.012 | 0.00471 ± 0.003
